In PubChem BioAssay (EPA / NIEHS):
Values joined by “and” are separate entries in the source; they are usually repeats but may differ in a detail not shown here. Equal entries are not always repeated. Some compounds were tested as several samples or in several runs, with calls that do not always agree. Active and inactive are the calls of the source. The calls were made as follows: active = hit-call score of the fitted dose curve at least 0.9, where 1 is the maximum; inactive = score below 0.9.

Columns and labels:
Conditions in all cases: mRNA level, 48 h; actives raise or lower the signal
[1] = read-out: Interleukin 6 Receptor (IL6R), IL6R (gene 3570); assay: LTEA_HepaRG_IL6R: Life Technologies and Expression Analysis (LTEA) Assay for Interleukin 6 Receptor (IL6R) using HepaRG (AID 2283510)
Procedure, shortened: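 Readout is IL6R transcript level by TaqMan qRT-PCR, normalized to three housekeeping genes and fitted bidirectionally against 0.5% DMSO controls. Human HepaRG cells received chemicals for 48 h in serum-free induction medium, highest concentration 100 uM.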

[2] = read-out: Potassium channel subfamily K member 1 (KCNK1), KCNK1 (gene 3775); assay: LTEA_HepaRG_KCNK1: Life Technologies and Expression Analysis (LTEA) Assay for Potassium channel subfamily K member 1 (KCNK1) using HepaRG (AID 2283511)
Procedure, shortened: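 Differentiated human HepaRG cells in serum-free induction medium were exposed in duplicate for 48 h to 8 half-log concentrations up to 100 uM in 0.5% DMSO. KCNK1 mRNA was measured by TaqMan qRT-PCR, normalized to ACTB, GAPDH and POLR2A, and fitted bidirectionally versus DMSO.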

[3] = read-out: Keratin 19 (KRT19), KRT19 (gene 3880); assay: LTEA_HepaRG_KRT19: Life Technologies and Expression Analysis (LTEA) Assay for Keratin 19 (KRT19) using HepaRG (AID 2283512)
Procedure, shortened: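 HepaRG, 48 h chemical exposure, 8-pt half-log CRC from 100 uM, 0.5% DMSO vehicle, duplicates. Readout: TaqMan qRT-PCR of KRT19 mRNA, housekeeping-normalized (ACTB/GAPDH/POLR2A). Bidirectional fit vs DMSO baseline.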

[4] = read-out: JUN Transcription Factor, JUN (gene 3725); assay: LTEA_HepaRG_JUN: Life Technologies and Expression Analysis (LTEA) Assay for JUN Transcription Factor using HepaRG (AID 2283513)
Procedure, shortened: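 Cells plated 48 h, medium switched to serum-free induction medium, then dosed 48 h (100 uM top, half-log dilutions, 0.5% DMSO). RNA isolated; JUN measured by qRT-PCR against three housekeeping genes; gain or loss fitted relative to DMSO.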

[5] = read-out: Lipase C (LIPC), LIPC (gene 3990); assay: LTEA_HepaRG_LIPC: Life Technologies and Expression Analysis (LTEA) Assay for Lipase C (LIPC) using HepaRG (AID 2283514)
Procedure, shortened: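 Differentiated human HepaRG cells in serum-free induction medium were exposed in duplicate for 48 h to eight concentrations (top 100 uM, half-log steps, 0.5% DMSO). LIPC mRNA was quantified by TaqMan qRT-PCR, normalized to ACTB, GAPDH and POLR2A, with bidirectional fitting versus DMSO.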

[6] = read-out: Lipoprotein lipase (LPL), LPL (gene 4023); assay: LTEA_HepaRG_LPL: Life Technologies and Expression Analysis (LTEA) Assay for Lipoprotein lipase (LPL) using HepaRG (AID 2283515)
Procedure, shortened: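 Differentiated human HepaRG cells in serum-free induction medium were exposed in duplicate for 48 h to eight half-log concentrations (top 100 uM) in 0.5% DMSO. LPL mRNA was quantified by TaqMan qRT-PCR, normalized to ACTB, GAPDH and POLR2A.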

[7] = read-out: MicroRNA 122 (MIR122), gene 406906; assay: LTEA_HepaRG_MIR122: Life Technologies and Expression Analysis (LTEA) Assay for MicroRNA 122 (MIR122) using HepaRG (AID 2283516); also: the transcript read is the microRNA miR-122
Procedure, shortened: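 HepaRG plated 48 h, switched to serum-free induction medium, then treated in duplicate for 48 h (100 uM top, half-log steps, 0.5% DMSO vehicle). RNA isolated, qRT-PCR performed, concentration-response fitted both directions relative to DMSO.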

MYC, MYC (gene 4609) = assay: LTEA_HepaRG_MYC: Life Technologies and Expression Analysis (LTEA) Assay for MYC using HepaRG (AID 2283518)
Procedure, shortened: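 qRT-PCR read-out of MYC transcript (Fluidigm TaqMan, housekeeping-normalized) after 48 h chemical exposure of HepaRG cells; eight concentrations, top 100 uM, half-log steps. Bidirectional curve fitting against 0.5% DMSO vehicle baseline.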

[8] = read-out: matrix metalloproteinase-3 (MMP3), MMP3 (gene 4314); assay: LTEA_HepaRG_MMP3: Life Technologies and Expression Analysis (LTEA) Assay for matrix metalloproteinase-3 (MMP3) using HepaRG (AID 2283519)
Procedure, shortened: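 Differentiated human HepaRG cells, plated 48 h on collagen I, were exposed in duplicate for 48 h in serum-free induction medium to eight half-log concentrations up to 100 uM in 0.5% DMSO. MMP3 mRNA was quantified by TaqMan qRT-PCR, normalised to ACTB, GAPDH and POLR2A.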

[9] = read-out: Paternally Expressed 10 (PEG10), PEG10 (gene 23089); assay: LTEA_HepaRG_PEG10: Life Technologies and Expression Analysis (LTEA) Assay for Paternally Expressed 10 (PEG10) using HepaRG (AID 2283520)
Procedure, shortened: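 HepaRG, 48 h post-plating → serum-free induction medium → 48 h chemical exposure (duplicate, 8-pt, max 100 uM, half-log, 0.5% DMSO) → lysis in RLT → TaqMan qRT-PCR for PEG10, ACTB/GAPDH/POLR2A normalisation.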

[10] = read-out: Nuclear factor NF-kappa-B p105 subunit (Homo sapiens) (UniProt P19838); assay: LTEA_HepaRG_NFKB1: Life Technologies and Expression Analysis (LTEA) Assay for Nuclear Factor Kappa B Subunit 1 (NFKB1) using HepaRG (AID 2283521)
Procedure, shortened: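 Differentiated human HepaRG cells were exposed for 48 h in serum-free induction medium to eight concentrations (top 100 uM, half-log steps, 0.5% DMSO), in duplicate. NFKB1 mRNA was measured by TaqMan qRT-PCR, normalized to ACTB/GAPDH/POLR2A, and fitted bidirectionally against DMSO.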

[11] = read-out: Protein phosphatase 2A (PPP2R4), PTPA (gene 5524); assay: LTEA_HepaRG_PPP2R4: Life Technologies and Expression Analysis (LTEA) Assay for Protein phosphatase 2A (PPP2R4) using HepaRG (AID 2283522)
Procedure, shortened: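 Readout is PPP2R4 transcript level by microfluidic qRT-PCR after 48 h chemical treatment of human HepaRG liver cells. Concentrations spanned 100 uM downward in half-log steps; gain or loss of signal was fitted relative to DMSO.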

[12] = read-out: Phosphatase and tensin (PTEN), PTEN (gene 5728); assay: LTEA_HepaRG_PTEN: Life Technologies and Expression Analysis (LTEA) Assay for Phosphatase and tensin (PTEN) using HepaRG (AID 2283523)
Procedure, shortened: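 Differentiated human HepaRG cells, plated 48 h then switched to serum-free induction medium, were exposed in duplicate for 48 h to eight half-log concentrations up to 100 uM in 0.5% DMSO. PTEN mRNA measured by TaqMan qRT-PCR, normalized to ACTB/GAPDH/POLR2A, bidirectional fit versus DMSO.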

[13] = read-out: Nuclear factor erythroid 2-related factor 2 (Homo sapiens) (UniProt Q16236); assay: LTEA_HepaRG_NFE2L2: Life Technologies and Expression Analysis (LTEA) Assay for Nuclear factor erythroid 2-related factor 2 (NFE2L2) Transcription Factor using HepaRG (AID 2283527)
Procedure, shortened: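 Differentiated human HepaRG cells in serum-free induction medium were exposed for 48 h to eight concentrations (top 100 uM, half-log dilutions, 0.5% DMSO), in duplicate. NFE2L2 mRNA was quantified by TaqMan qRT-PCR, normalized to ACTB, GAPDH and POLR2A, with bidirectional fitting versus DMSO.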

[14] = read-out: succinate dehydrogenase complex iron sulfur subunit B (SDHB), SDHB (gene 6390); assay: LTEA_HepaRG_SDHB: Life Technologies and Expression Analysis (LTEA) Assay for succinate dehydrogenase complex iron sulfur subunit B (SDHB) using HepaRG (AID 2283528)
Procedure, shortened: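 HepaRG, 48 h exposure, 8-pt half-log series from 100 uM in 0.5% DMSO, duplicates. Readout: SDHB mRNA by Fluidigm qRT-PCR vs housekeeping genes; bidirectional fit relative to DMSO.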

[15] = read-out: Signal transducer and activator of transcription 3 (Homo sapiens) (UniProt P40763); assay: LTEA_HepaRG_STAT3: Life Technologies and Expression Analysis (LTEA) Assay for Signal transducer and activator of transcription (STAT3) using HepaRG (AID 2283529)
Procedure, shortened: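 Differentiated human HepaRG cells in serum-free induction medium were exposed in duplicate for 48 h to eight half-log concentrations up to 100 uM in 0.5% DMSO. STAT3 mRNA was quantified by TaqMan qRT-PCR, normalized to ACTB, GAPDH and POLR2A, and fitted bidirectionally against DMSO.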

[16] = read-out: NAD(P)H dehydrogenase [quinone] 1 (NQO1), NQO1 (gene 1728); assay: LTEA_HepaRG_NQO1: Life Technologies and Expression Analysis (LTEA) Assay for NAD(P)H dehydrogenase [quinone] 1 (NQO1) using HepaRG (AID 2283526)
Procedure, shortened: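 HepaRG, 48 h post-plating → serum-free induction medium → test chemical 48 h (duplicate, 100 uM top, half-log x8, 0.5% DMSO) → RNA isolation → qRT-PCR, ACTB/GAPDH/POLR2A normalization; bidirectional curve fit vs DMSO baseline.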

[17] = read-out: solute carrier (SLC22A1), SLC22A1 (gene 6580); assay: LTEA_HepaRG_SLC22A1: Life Technologies and Expression Analysis (LTEA) Assay for solute carrier (SLC22A1) using HepaRG (AID 2283524)
Procedure, shortened: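 Human HepaRG cells were plated 48 h, switched to serum-free induction medium, then exposed in duplicate for 48 h to 8-point half-log series from 100 uM in 0.5% DMSO. SLC22A1 mRNA measured by qRT-PCR, normalized to ACTB/GAPDH/POLR2A, fitted bidirectionally versus DMSO.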

[18] = read-out: matrix metalloproteinase-10 (MMP10), MMP10 (gene 4319); assay: LTEA_HepaRG_MMP10: Life Technologies and Expression Analysis (LTEA) Assay for matrix metalloproteinase-10 (MMP10) using HepaRG (AID 2283517)
Procedure, shortened: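 HepaRG, collagen I, ~100,000 cells/well; serum-free induction medium; 48 h exposure, duplicate, 8-pt half-log to 100 uM, 0.5% DMSO. Readout: TaqMan qRT-PCR, normalized to ACTB/GAPDH/POLR2A; bidirectional fit vs DMSO.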

[19] = read-out: Pyruvate Dehydrogenase Kinase 4 (PDK4), PDK4 (gene 5166); assay: LTEA_HepaRG_PDK4: Life Technologies and Expression Analysis (LTEA) Assay for Pyruvate Dehydrogenase Kinase 4 (PDK4) using HepaRG (AID 2283525)
Procedure, shortened: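 Differentiated human HepaRG cells, pre-cultured 48 h, were exposed in duplicate for 48 h in serum-free induction medium to eight half-log concentrations up to 100 uM in 0.5% DMSO. PDK4 mRNA was quantified by qRT-PCR, normalized to ACTB, GAPDH and POLR2A, bidirectional fitting versus DMSO.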

Measured: AC50

Chain of Nuclear factor NF-kappa-B p105 subunit (Homo sapiens) (P19838 whole entry, looked up): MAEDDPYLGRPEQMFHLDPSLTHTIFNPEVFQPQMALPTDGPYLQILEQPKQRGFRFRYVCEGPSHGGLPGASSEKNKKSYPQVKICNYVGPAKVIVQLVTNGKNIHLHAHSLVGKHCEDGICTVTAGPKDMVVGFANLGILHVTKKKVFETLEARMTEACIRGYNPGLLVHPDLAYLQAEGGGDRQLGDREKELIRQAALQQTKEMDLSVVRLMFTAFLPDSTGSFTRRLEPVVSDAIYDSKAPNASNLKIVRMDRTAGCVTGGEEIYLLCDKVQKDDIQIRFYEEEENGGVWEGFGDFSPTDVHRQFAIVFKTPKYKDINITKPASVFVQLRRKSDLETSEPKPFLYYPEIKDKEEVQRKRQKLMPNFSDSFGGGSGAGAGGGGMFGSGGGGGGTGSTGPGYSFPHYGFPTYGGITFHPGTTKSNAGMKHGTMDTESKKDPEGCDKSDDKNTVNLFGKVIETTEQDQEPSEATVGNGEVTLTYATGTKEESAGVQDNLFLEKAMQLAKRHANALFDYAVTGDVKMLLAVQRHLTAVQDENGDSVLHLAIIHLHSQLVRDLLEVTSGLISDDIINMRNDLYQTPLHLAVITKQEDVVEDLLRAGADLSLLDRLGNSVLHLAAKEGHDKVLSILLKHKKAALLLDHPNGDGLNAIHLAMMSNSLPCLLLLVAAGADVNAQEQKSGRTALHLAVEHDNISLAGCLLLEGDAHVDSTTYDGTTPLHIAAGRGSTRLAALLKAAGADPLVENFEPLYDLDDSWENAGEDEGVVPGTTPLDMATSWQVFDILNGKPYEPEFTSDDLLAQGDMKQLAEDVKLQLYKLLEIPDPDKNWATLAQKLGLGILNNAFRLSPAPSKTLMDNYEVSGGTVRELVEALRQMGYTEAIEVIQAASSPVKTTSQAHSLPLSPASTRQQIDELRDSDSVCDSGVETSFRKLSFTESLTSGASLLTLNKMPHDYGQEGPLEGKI
Chain of Signal transducer and activator of transcription 3 (Homo sapiens) (P40763 whole entry, looked up): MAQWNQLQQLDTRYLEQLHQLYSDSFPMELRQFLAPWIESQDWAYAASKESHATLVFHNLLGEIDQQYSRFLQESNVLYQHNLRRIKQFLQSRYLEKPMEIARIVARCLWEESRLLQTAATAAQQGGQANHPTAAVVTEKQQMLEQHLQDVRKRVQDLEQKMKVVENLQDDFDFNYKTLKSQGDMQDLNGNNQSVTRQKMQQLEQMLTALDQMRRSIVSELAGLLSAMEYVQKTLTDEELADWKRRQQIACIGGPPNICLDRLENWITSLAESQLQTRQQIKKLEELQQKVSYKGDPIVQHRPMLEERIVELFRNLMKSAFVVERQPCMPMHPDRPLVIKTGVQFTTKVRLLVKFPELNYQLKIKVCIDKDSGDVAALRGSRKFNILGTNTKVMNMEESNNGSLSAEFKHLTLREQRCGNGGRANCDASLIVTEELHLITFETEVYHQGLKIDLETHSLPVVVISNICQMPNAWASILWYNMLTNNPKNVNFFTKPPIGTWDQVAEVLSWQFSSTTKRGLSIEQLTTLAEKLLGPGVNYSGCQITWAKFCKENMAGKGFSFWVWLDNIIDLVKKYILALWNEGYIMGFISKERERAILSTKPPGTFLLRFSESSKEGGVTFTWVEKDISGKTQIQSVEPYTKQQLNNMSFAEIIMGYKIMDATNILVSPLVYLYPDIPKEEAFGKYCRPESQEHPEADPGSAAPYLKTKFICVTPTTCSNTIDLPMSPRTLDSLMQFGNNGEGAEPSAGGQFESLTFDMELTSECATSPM
Chain of Nuclear factor erythroid 2-related factor 2 (Homo sapiens) (Q16236 whole entry, looked up): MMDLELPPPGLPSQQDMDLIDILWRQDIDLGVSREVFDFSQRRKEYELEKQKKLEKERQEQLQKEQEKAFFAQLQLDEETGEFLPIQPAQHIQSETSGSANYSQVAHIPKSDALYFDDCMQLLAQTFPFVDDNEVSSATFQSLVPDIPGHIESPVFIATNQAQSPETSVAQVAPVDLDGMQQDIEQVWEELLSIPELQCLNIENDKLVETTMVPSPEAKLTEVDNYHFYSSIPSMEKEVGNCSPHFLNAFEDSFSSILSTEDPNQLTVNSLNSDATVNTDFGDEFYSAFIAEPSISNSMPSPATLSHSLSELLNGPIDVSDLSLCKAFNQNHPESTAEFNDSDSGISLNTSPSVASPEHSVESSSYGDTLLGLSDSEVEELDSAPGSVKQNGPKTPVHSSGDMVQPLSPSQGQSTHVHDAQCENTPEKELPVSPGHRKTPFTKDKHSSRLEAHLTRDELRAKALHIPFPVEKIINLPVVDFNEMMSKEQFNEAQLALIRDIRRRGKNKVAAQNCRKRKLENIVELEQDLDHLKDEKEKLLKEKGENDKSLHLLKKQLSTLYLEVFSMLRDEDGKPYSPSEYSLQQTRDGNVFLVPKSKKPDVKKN

Oc1cc(Cl)ccc1Oc1ccc(Cl)cc1Cl
inactive: [1] | [2] | [3] | [4] | [5] | [6] | [7] | MYC, MYC (gene 4609) | [8] | [9] | [10] | [11] | [12] | [13] | [14] | [15]
active: [1] 51 µM | [3] 69 µM | [5] 78.7 µM | [6] 86.4 nM and 51 µM | [7] 82.3 µM | MYC, MYC (gene 4609) 83.5 µM | [8] 51 µM | [9] 51 µM

CCC(C)(C)C(=O)OC1=C(c2ccc(Cl)cc2Cl)C(=O)OC12CCCCC2
active: [6] 40.8 µM
not listed: [17] | [18] | [19]
inactive: all other assays above

CNC(=O)Oc1ccccc1OC(C)C
not listed: [16] | [18] | [19]
inactive: all other assays above

O=C1c2ccccc2C(=O)N1SC(Cl)(Cl)Cl
not listed: [16] | [17] | [19]
inactive: all other assays above

COP(=S)(OC)Oc1ccc([N+](=O)[O-])cc1
not listed: [16] | [17] | [19]
inactive: all other assays above

Cc1[nH]c(=O)n(C(C)(C)C)c(=O)c1Cl
active: [3] 50 µM | [13] 50 µM
not listed: [16] | [17] | [18]
inactive: all other assays above

O=C(O)C(F)(F)C(F)(F)C(F)(F)C(F)(F)C(F)(F)C(F)(F)C(F)(F)F
not listed: [17] | [18] | [19]
inactive: all other assays above

CC(C)N(C(=O)COc1nnc(C(F)(F)F)s1)c1ccc(F)cc1
active: [9] 22.2 µM | [11] 31.4 µM
not listed: [16] | [17] | [18]
inactive: all other assays above

CCC(C)(NC(=O)c1cc(Cl)c(C)c(Cl)c1)C(=O)CCl (centres undefined)
active: [2] 50.2 µM | [3] 32.4 µM | [5] 50.2 µM | [6] 90.1 µM | [7] 75.5 µM | MYC, MYC (gene 4609) 50.2 µM | [9] 59.2 µM | [12] 90.8 µM | [16] 79.8 µM
inactive: [1] | [4] | [8] | [10] | [11] | [13] | [14] | [15]

O=[N+]([O-])/N=C1\NCCN1Cc1ccc(Cl)nc1
active: [1] 39 µM | [5] 36.4 µM | [6] 33 µM | [7] 23.9 µM | [9] 16.6 µM | [11] 24.3 µM | [19] 34.4 µM | [13] 18.9 µM | [14] 25.8 µM | [15] 20.1 µM
inactive: [2] | [3] | [4] | [18] | MYC, MYC (gene 4609) | [8] | [12]

CCOC1Oc2ccc(OS(C)(=O)=O)cc2C1(C)C (centres undefined)
inactive: [2] | [4] | [18] | [8] | [11] | [12] | [13]
active: [1] 60.7 µM | [3] 66 µM | [5] 74 µM | [6] 76.4 µM | [7] 78.7 µM | MYC, MYC (gene 4609) 77.7 µM | [9] 28.4 µM | [10] 9.92 µM | [14] 9.92 µM | [15] 21.4 µM
